Most compounds without a hit are left out; they make up all but 19% or so of the library.
HT1080NT lethal – kills 2HG-producing HT-1080-NT fibrosarcoma cells; Potency, µM (highest dose often 46.1 µM), for the others: top-dose activity, negative = less viability, usual class: cytotoxic; HT-1080-NT fibrosarcoma viability, CellTiter-Glo ATP luminescence, 48 h; hit rate 1.6% among 360,000;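 note: NT is the 2HG producing partner of a matched IDH1 knockdown line; potency is the fitted concentration of half-maximal effect; 0% = DMSO-treated cells and -100% = media-only wells without cells; nearly all actives have a fitted effect of over 55% in size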
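Toxicity toward the 2HG-producing NT line was scored as %Activity, normalised to DMSO and no-cell wells, from CellTiter-Glo luminescence after 48 hours' treatment.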
IL-1B inflam inh – inhibitors of inflammasome signaling (IL-1 beta secretion). hit rate 4.7% among 360,000. THP-1 LPS/ATP IL-1B secretion, AlphaLISA, 16 h; stronger effect = lower value. activity change, % at 57.5 µM; in the data active = activity change below about -50%; inconclusive = mostly about -30% to -49%
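Secreted IL-1B measured by AlphaLISA bead assay after 16 h compound exposure of THP-1 cells; compounds (final up to 57.5 uM) added 1 h before LPS (250 ng/mL) and ATP (1.25 mM) stimulation; lower signal means less secretion.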
DT40 TDP1 no CPT – qHTS for Inhibitors of human tyrosyl-DNA phosphodiesterase 1 (TDP1): qHTS in cells in absence of CPT; hit rate 15% among 420,000; DT40 Tdp1-/- hTDP1 cells, no CPT, ATP luminescence, 48 h; Potency, µM (top dose mostly 46.2 µM), without a hit: top-dose activity change, negative = growth inhibition, actives largely listed as inhibitors; note: potency is the fitted concentration of half-maximal effect; nearly all actives have a fitted effect of over 55% in size
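Growth of hTDP1-complemented DT40 Tdp1-knockout cells is measured by ATP luminescence after at least 48 hr compound exposure at 37 °C, with DMSO substituting for the 20 nM CPT used in the parallel screen.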
HT1080 IDH1KD tx – kills HT-1080 cells with IDH1 knockdown; Potency, µM (highest dose often 46.1 µM), inactives show top-dose activity, negative = toxicity, usual class: cytotoxic; HT-1080 IDH1 knockdown viability, ATP luminescence, 48 h; AID 686971; hit rate 2% among 360,000;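 note: potency is the fitted concentration of half-maximal effect; 0% = DMSO wells and -100% = cell-free medium wells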
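After a 2 h attachment period, IDH1KD HT-1080 cells took pin-transferred compound for 48 h at 37 °C; ATP-based luminescence after 10 min room-temperature reagent incubation reported viability.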
TDP1 cell CPT – growth inhibition of DT40 Tdp1-/-;hTDP1 cells with camptothecin (screen for TDP1 inhibitors); Potency, µM (series often up to 46.2 µM), inactives show at the highest dose activity change, negative = growth inhibition, hits mostly inhibitors; chicken DT40 Tdp1-/-;hTDP1 cells + 20 nM CPT, ATP luminescence, 48 h; hit rate 12% among 420,000; note: potency is the fitted concentration of half-maximal effect; nearly all actives have a fitted effect of over 55% in size
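Chicken DT40 Tdp1-/- cells stably complemented with human TDP1 were seeded at 400 cells/well in medium containing 20 nM camptothecin, exposed to pin-transferred compounds, and grown at 37 °C for at least 48 hr. Viability was read as ATP luminescence.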
An asterisk follows results filed as active; ? = inconclusive; / = no result given; [ ] = another dose, or the depositor's remark. Unless noted, calls come from the whole dose curve; as a rule, active = well fitted curve in the direction sought with a large enough effect; inconclusive = small, poorly fitted or top-dose-only effect, or another doubt; inactive = no such curve, though single readings can be large; an effect the other way counts as inactive or inconclusive. Unless noted, % is set by controls: 0 for no effect and ±100 for the full control effect.

SMILES	HT1080NT lethal	IL-1B inflam inh	DT40 TDP1 no CPT	HT1080 IDH1KD tx	TDP1 cell CPT
CCOc1ccc(NC(=O)N2CCOc3ccccc32)cc1	/	/	-24.0%	/	-26.6%
O=C(CCl)Nc1cccc(-c2cnc3ccccc3n2)c1	?	-96.3*	2.31µM*	?	2.91µM*
CN1CCC[C@H]1CCNC(=O)c1c(-c2ccsc2)sc2ccccc12	-19.6%	-20.8	1.0%	-21.3%	-2.3%
CC1Sc2ccc(S(=O)(=O)NCCc3ccc(S(N)(=O)=O)cc3)cc2NC1=O (stereo not drawn)	-5.8%	10.4	-5.6%	-7.6%	-27.2%
Cc1ccc(CNC(=O)c2ccc(Cl)c(S(=O)(=O)N3CCCCC3)c2)cc1	-3.1%[9.24 µM]	-2.3	-1.3%	-5.5%	-26.8%
O=C(c1cccn1-c1nnc(N2CCCC2)s1)N1CCN(c2ccc(F)cc2)CC1	/	/	18.4µM*	/	16.4µM*
COc1ccc(C(=O)C(CN2CCOCC2)c2ccccc2)cc1 (stereo not drawn)	7.08µM*	-98.6*	3.26µM*	2µM*	2.91µM*
CCOC(=O)c1[nH]cc(-c2ccccc2)c1N1CCOCC1	3.7%	-15.4	29.1µM*	4.6%	16.4µM*
COC(=O)c1sccc1NC(=O)CC1NCCNC1=O (stereo not drawn)	2.1%	0.0	8.3%	12.8%	-5.4%
COc1ccc(C(c2nnnn2C2CCCCC2)N2CCN(C/C=C/c3ccccc3)CC2)cc1 (stereo not drawn)	?	-8.6	?	?	16.4µM*
CCc1ccc(NC(=O)CCn2nc(C)c(S(=O)(=O)N3CCCCC3)c2C)cc1	-2.6%	-14.7	18.4µM*	-7.1%	23.1µM*
Cc1cccc(C(=O)Nc2ccc(-c3nc4cc(C(C)C)ccc4o3)cc2)c1	/	/	16.4µM*	/	16.4µM*
CCOC(=O)c1ccc(Oc2ccc(C(F)(F)F)cn2)cc1	8.5%	-2.5	10.8%	3.0%	-14.8%
COCCn1c(SCC(=O)Nc2cccc(OC)c2)nc2c(oc3ccccc32)c1=O	-14.2%	-5.0	7.31µM*	0.7%	5.8µM*
Cc1ccc(Oc2ccc(C(=O)NCc3ccncc3)cc2)cc1	?	-51.1*	23.1µM*	?	?
COc1cccc(-n2nnnc2S(C)(=O)=O)c1	?	-91.5*	2.59µM*	7.31µM*	2.06µM*
CNC1CCCN(c2c(F)cc3c(=O)c(C(=O)O)cn(C4CC4)c3c2OC)C1 (stereo not drawn)	/	/	-21.4%	/	-16.3%
O=c1[nH]c2ccccc2cc1CN(Cc1cccnc1)S(=O)(=O)c1ccc([N+](=O)[O-])cc1	0.4%	4.1	?	8.0%	-24.5%
Oc1ccc(C[C@H]2CN([C@@H](Cc3ccc(O)cc3)CN3CCC[C@@H]3CN3C(=S)NC[C@@H]3Cc3ccccc3)C(=S)N2CC2CCCCCC2)cc1	11.6µM*	-51.2*	23.1µM*	16.4µM*	16.4µM*
Cc1ccc(CCC(=O)Nc2ccc(C)c(C)c2)o1	-1.8%	12.7	14.5%	1.5%	-12.5%
NCCOc1ccc(C2CCCCC2)cc1	15.0%	-186.2*	?	?	13µM*
O=C(Nc1ccccc1OCc1cc(=O)n2ccccc2n1)c1cccc(Br)c1	/	/	-25.8%	/	-13.1%
CCOc1ccccc1CNC(=O)c1ccc2c(c1)N(Cc1ccc(C)cc1)CCS2	/	/	9.2µM*	/	18.4µM*
O=C(NNc1c(Cl)cncc1Cl)c1sccc1Cl	11.5%	-10.0	?	-13.1%	0.6%
COc1ccccc1/C=C/C1C(C(=O)OCC(C)C)=C(C)N=C2SCCC(=O)N21 (stereo not drawn)	-21.3%	-68.7*	3.9%	-25.2%	1.9%
SMILES	HT1080NT lethal	IL-1B inflam inh	DT40 TDP1 no CPT	HT1080 IDH1KD tx	TDP1 cell CPT
Cc1ccc(S(=O)(=O)N2CCCCC2)cc1C(=O)N(CCc1ccccc1)Cc1ccccc1	-3.5%	-13.7	10.3µM*	-16.5%	8.2µM*
Cc1ccc(CN2[C@@H](CC3CCCCC3)COCCS2(=O)=O)cc1	18.6%	-18.7	12.6µM*	6.6%	?
COc1cc[n+]([O-])cc1[N+](=O)[O-]	17.8%	-19.3	2.31µM*	20.4%	?
COc1ccc2c(c1)c1c(c(=O)n(-c3cccc(C)c3)c(=O)n1Cc1cccc(Cl)c1)n2C	/	/	5.8µM*	/	7.31µM*
COCCCNCCCCOc1cccc(Br)c1	-3.2%	-20.8	?	3.5%	?
C/C=C/c1ccc(OCCn2nnc3ccccc32)c(OC)c1	-15.6%	0.0	14.6µM*	-3.6%	18.4µM*
CC(C)N(C)c1ncnc2c1ncn2[C@H]1CN(Cc2cccnc2)C[C@@H](CO)O1	14.9%	2.1	8.4%	20.3%	5.2%
CC(=O)Nc1ccc(N2CCCCC2)c(C(=O)Nc2cccc(C)c2)c1	-7.1%	-6.2	9.2µM*	?	?
C=C(C)[C@@H]1CCC2(C(=O)O)CC[C@]3(C)[C@H](CC[C@@H]4[C@@]5(C)CCC(=O)C(C)(C)[C@@H]5CC[C@]43C)[C@@H]12 (stereo partly drawn)	9.3%	53.7	3.66µM*	11.4%	2.91µM*
CC1CCN(c2c(NCC3CCC(C(=O)NCCc4ccc(Cl)cc4)CC3)c(=O)c2=O)CC1 (stereo not drawn)	1.6%	?	-83.7%	-5.8%	?
O=c1[nH]c(N2CCN(c3ccccc3)CC2)nc2c1CCC2	12.9%	-2.9	?	13.7%	-28.3%
CC1(C)N=c2ccc([N+](=O)[O-])c(N)c2=[N+]1[O-]	?	78.0	20.6µM*	-25.0%	14.6µM*
COc1cccc(-n2c(SCC(=O)Nc3cccc(Cl)c3)nc3c(oc4ccccc43)c2=O)c1	/	/	-5.1%	/	?
O=C(CCc1nc2ccccc2c(=O)[nH]1)N1CCCc2ccccc21	-20.2%	52.8	8.2µM*	-15.8%	?
Cc1ccc(-n2c(SCC(=O)Nc3ccc(N4CCOCC4)cc3)nc3ccccc3c2=O)cc1	-6.6%	22.6	?	-3.3%	-26.3%
CC(C)(C)OC(=O)N1CCCC(C(=O)Nc2cccc(C(=O)N3CCOCC3)c2)C1 (stereo not drawn)	8.8%	-14.5	-0.1%	9.5%	-8.6%
Cc1cc(=O)[nH]c(SCC(=O)Nc2ccc3c(c2)OCCO3)n1	-1.8%	11.2	-9.3%	5.9%	14.9%
CCOc1cccc(-c2c(C(=O)N/N=C/c3ccc(Br)cc3)nnn2-c2nonc2N)c1	11.5%	-9.3	?	-7.3%	-18.5%
C[C@@]12CCC=C[C@H]1[C@H](c1ccc3ccccc3c1/C=C/c1ccccc1)N(Cc1ccccc1)C2=O	-2.1%	38.0	?	-1.5%	2.06µM*

Compound activity deposited in PubChem by National Center for Advancing Translational Sciences (NCATS).
